Data from PubChem BioAssay (EPA / NIEHS).
Several values for one entry are separate records, joined by “and”; a condition that tells them apart may be missing. Equal values may be shown once. Records with an inconclusive call do not appear. Some structures have more than one record in an assay (separate samples or runs), and their calls can disagree. Activity calls are given as the source filed them. Rule for the calls, unless noted: active = hit-call score of the fitted dose curve at least 0.9, where 1 is the maximum; inactive = score below 0.9.

How the values were obtained:
[1] = IUF_NPC1a_proliferation_area_72hr: Leibniz Research Institute for Environmental Medicine (IUF) 72-hour Neural Progenitor Cell Proliferation Area Assay (NPC1a) (AID 2284208)
Procedure, shortened: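 hNPC spheres (human fetal cortex, GW 16-19), one per poly-Hema U-bottom well; EGF+FGF medium; dosed day 0, no re-dosing; 72 h, 37C, 5% CO2; phase-contrast sphere area; DMSO = baseline; minus-GF = positive ctrl.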

[2] = CCTE_Mundy_HCI_Cortical_Synap_Neur_Matur_NeuriteSpotCountPerNeuriteLength: CCTE's Synaptogenesis and Neurite Maturation Assay in rat cortical cells for Neurite Spot Count per Neurite Length, Mundy Lab (AID 2284210)
Procedure, shortened: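 Rat primary cortical cultures, AraC added at DIV 5 to suppress glia; chemical exposure from DIV 7 to DIV 12. Fixed cells stained for MAP2 and synaptophysin plus Hoechst; synaptophysin puncta per neurite length quantified by high-content imaging, relative to DMSO.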

[3] = CCTE_Mundy_HCI_Cortical_Synap_Neur_Matur_BPCount: CCTE's Synaptogenesis and Neurite Maturation Assay in rat cortical cells for Branch Point Count, Mundy Lab (AID 2284211)
Procedure, shortened: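 Rat primary cortical cultures, AraC added DIV 5; chemicals dosed DIV 7 through DIV 12. Fixed cells stained for MAP2, synaptophysin and Hoechst; neurite branch points counted by automated high-content imaging, fitted relative to DMSO.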

[4] = CCTE_Mundy_HCI_Cortical_NOG_NeuriteCount: CCTE's Neurite Outgrowth Assay in rat cortical cells for Neurite Count, Mundy Lab (AID 2284212);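 note: cells fixed about two days after chemical exposure began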
Procedure, shortened: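 Neurite number per cell from high-content imaging of betaIII-tubulin immunostaining, with Hoechst nuclear counterstain.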

[5] = CCTE_Mundy_HCI_Cortical_NOG_NeuriteLength: CCTE's Neurite Outgrowth Assay in rat cortical cells for Neurite Length, Mundy Lab (AID 2284213);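 for AC50: neurites imaged about 48 to 50 h after chemical exposure began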
Procedure, shortened: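 Neurite length was read by high-content imaging of βIII-tubulin-labelled neurites in rat primary cortical cultures. Activity was fitted relative to DMSO.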

[6] = CCTE_Mundy_HCI_Cortical_Synap_Neur_Matur_NeuriteLength: CCTE's Synaptogenesis and Neurite Maturation Assay in rat cortical cells for Neurite Length, Mundy Lab (AID 2284214)
Procedure, shortened: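 Rat cortical neurons, AraC at DIV 5; compound + media change DIV 7, end DIV 12 (288.33 h). Fix, MAP2/synaptophysin/Hoechst immunostain, automated HCI of neurite length vs DMSO.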

[7] = CCTE_Mundy_HCI_hN2_NOG_NeuriteCount: CCTE's Neurite Outgrowth Assay in human hN2 cells for Neurite Count, Mundy Lab (AID 2284219; active = hit-call score of the fitted dose curve at least 0.9, where 1 is the maximum)
Procedure, shortened: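 In this morphology assay, hNP1-derived neurons received test chemical 2 h post-plating and were fixed two days later in warm paraformaldehyde/sucrose containing Hoechst 33342. Neurites, labelled by rabbit anti-βIII-tubulin (1:800) and Alexa Fluor-488 (1:500), were counted automatically.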

[8] = CCTE_Mundy_HCI_hN2_NOG_NeuriteLength: CCTE's Neurite Outgrowth Assay in human hN2 cells for Neurite Length, Mundy Lab (AID 2284220; active = hit-call score of the fitted dose curve at least 0.9, where 1 is the maximum)
Procedure, shortened: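 Read-out is neurite length from high-content imaging of βIII-tubulin/Alexa Fluor-488-labelled neurons, referenced to DMSO controls.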

[9] = CCTE_Mundy_HCI_Cortical_Synap_Neur_Matur_NeuriteCount: CCTE's Synaptogenesis and Neurite Maturation Assay in rat cortical cells for Neurite Count, Mundy Lab (AID 2284222)
Procedure, shortened: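 Primary rat cortical cells were plated, treated with AraC at DIV 5, then exposed to chemicals from DIV 7 through DIV 12. After fixation and immunostaining for MAP2 and synaptophysin, imaging quantified neurites, with DMSO as the negative control.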

[10] = CCTE_Mundy_HCI_Cortical_Synap_Neur_Matur_CellBodySpotCount: CCTE's Synaptogenesis and Neurite Maturation Assay in rat cortical cells for Cell Body Spot Count, Mundy Lab (AID 2284223)
Procedure, shortened: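 Read-out: cell body-associated synaptophysin puncta per neuron, imaged after MAP2, synaptophysin and Hoechst staining. Rat cortical cells, AraC DIV 5, chemical dosing DIV 7, fixation DIV 12. Activity fitted in positive direction relative to DMSO baseline.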

[11] = CCTE_Mundy_HCI_hNP1_Pro_ResponderAvgInten: CCTE's Proliferation Assay in human neuroprogenitor cells, Mundy Lab (AID 2284224; active = hit-call score of the fitted dose curve at least 0.9, where 1 is the maximum;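 note: human neural progenitor cells hNP1 derived from WA09 embryonic stem cells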)
Procedure, shortened: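 Proliferation read as average intensity of BrdU-positive cells, imaged at 26.25 h post-dosing: chemical exposure started after 40–44 h culture, BrdU during final 4 h, paraformaldehyde fixation. Positive-direction fit relative to DMSO.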

[12] = BSK_BT_PBMCCytotoxicity: PBMC Cytotoxicity Assessment in the BioMAP Diversity Plus: BT Assay (AID 2284225); settings: primary human B cells with PBMC;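 note: PBMC viability measured by Alamar Blue dye reduction fluorescence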
Procedure, shortened: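 PBMC (75,000/well) pretreated with compound 1 h, then activated with SEB and TSST-1 (20 ng/mL each final), incubated 90 h; Alamar Blue added 6 h, fluorescence read at 546/580 nm. Fitted relative to DMSO.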

[13] = read-out: Secreted IgG (sIgG), gene 3500; test: BSK_BT_sIgG: BioMAP Diversity Plus: BT Assay for Secreted IgG (sIgG) Biomarker Activity (AID 2284226); settings: primary human B cells with PBMC
Procedure, shortened: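 Read-out: ELISA for secreted IgG after 24 h of chemical exposure in a B cell plus PBMC co-culture. Values reflect upward-direction fitting against DMSO negative controls.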

[14] = BSK_BT_Bcell_Proliferation: Viability Assessment in the BioMAP Diversity Plus: BT Assay for B cell Proliferation (AID 2284227); settings: primary human B cells with PBMC
Procedure, shortened: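 Read-out is absorbance at 560 nm from sulforhodamine B staining of total protein, reflecting relative cell numbers in a human B cell and PBMC co-culture after 72 h of chemical exposure. Values were referenced to DMSO.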

[15] = read-out: Interleukin 6 (IL6), IL6 (gene 3569); test: BSK_BT_xIL6: BioMAP Diversity Plus: BT Assay for Interleukin 6 (IL6) Biomarker Activity (AID 2284228); settings: primary human B cells with PBMC
Procedure, shortened: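 Readout: secreted IL-6 via Luminex xMAP multiplex, 24 h post-dosing. System: primary human B cells co-cultured with PBMC. Signal change scored relative to DMSO vehicle, positive fitting direction.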

[16] = read-out: Interleukin 17A (IL17A), IL17A (gene 3605); test: BSK_BT_xIL17A: BioMAP Diversity Plus: BT Assay for Interleukin 17A (IL17A) Biomarker Activity (AID 2284229); settings: primary human B cells with PBMC
Procedure, shortened: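 Luminex xMAP readout of secreted IL-17A; human B cell + PBMC co-culture; 24 h post-dose; positive-direction fit vs DMSO negative control.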

[17] = read-out: Tumor necrosis factor (Homo sapiens) (UniProt P01375); test: BSK_BT_xTNFa: BioMAP Diversity Plus: BT Assay for Tumor necrosis factor alpha (TNF-alpha) Biomarker Activity (AID 2284230); settings: primary human B cells with PBMC
Procedure, shortened: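 Human primary co-culture of B cells and peripheral blood mononuclear cells; TNF-alpha in supernatant, 24 h post-dose, Luminex multiplex; DMSO = baseline.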

[18] = read-out: Vascular cell adhesion molecule 1 (VCAM1), VCAM1 (gene 7412); test: BSK_MyoF_VCAM1: BioMAP Diversity Plus: MyoF Assay for Vascular cell adhesion molecule 1 (VCAM1) Biomarker Activity (AID 2284231); settings: primary human lung fibroblasts
Procedure, shortened: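 MyoF system, lung fibroblasts; 24 h post-dose; VCAM-1 by ELISA; gain-of-signal fit vs DMSO baseline.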

[19] = CCTE_Mundy_HCI_hN2_NOG_NeuronCount: CCTE's Neurite Outgrowth Assay in human hN2 cells for Neuron Count, Mundy Lab (AID 2284221; active = hit-call score of the fitted dose curve at least 0.9, where 1 is the maximum)
Procedure, shortened: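 Read-out is the number of betaIII-tubulin-positive neurons imaged by automated high-content analysis, with DMSO as negative control.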

[20] = TAMU_PeakParms_SingleDonor1434_Chronotropy: Texas A&M University (TAMU) 1.5-hr Human Induced Pluripotent Stem Cell (iPSC)-derived Cardiomyocytes Calcium (Ca+2) Flux Assay for Cardiotoxicity: Chronotropy (changes in peak frequency) (AID 2284217); settings: actives raise or lower the signal
Procedure, shortened: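 iPSC-CMs, donor 1434; 4 conc (0.2–100 uM), 0.5% v/v DMSO, 90 min, 37C/5% CO2; Ca2+ flux fluorescence → peak.freq.avg; peak.freq.avg = 0 dropped; bidirectional fit vs DMSO; EC05 POD.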

Measured: AC50

Chain of Tumor necrosis factor (Homo sapiens) (P01375 whole entry, looked up): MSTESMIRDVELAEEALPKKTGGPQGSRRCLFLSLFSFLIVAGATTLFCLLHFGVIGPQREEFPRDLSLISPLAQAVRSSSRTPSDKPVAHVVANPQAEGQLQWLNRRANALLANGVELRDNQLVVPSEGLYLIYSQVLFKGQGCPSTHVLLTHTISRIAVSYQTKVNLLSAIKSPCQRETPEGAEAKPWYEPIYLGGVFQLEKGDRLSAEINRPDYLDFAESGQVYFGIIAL

CCOC(=O)CC(SP(=O)(OC)OC)C(=O)OCC (configuration not stated)
inactive: [1] | [2] | [3] | [4] | [5] | [6] | [7] | [8] | [9] | [10]

CCOP(=S)(OCC)Oc1cc(C)nc(C(C)C)n1
active: [3] 50 µM | [6] 50 µM
inactive: [1] | [2] | [4] | [5] | [9] | [10] | [11]

CN(C)[C@@H]1C(=O)C(C(N)=O)=C(O)[C@@]2(O)C(=O)C3=C(O)c4c(O)cccc4[C@@](C)(O)[C@H]3[C@H](O)[C@@H]12
active: [2] 50 µM | [3] 70.5 µM | [6] 60.9 µM | [9] 72.5 µM | [10] 50 µM | [11] 90.6 µM
not listed: [7] | [8] | [19] | [20]
inactive: all other assays above

CSC1=N[C@@](C)(c2ccccc2)C(=O)N1Nc1ccccc1
inactive: [1] | [2] | [3] | [4] | [5] | [6] | [9] | [10] | [11]

CCCSP(=O)(OCC)SCCC
not listed: [12] | [13] | [14] | [15] | [16] | [17] | [18] | [20]
inactive: all other assays above

CCOP(=S)(OCC)Oc1ccc([N+](=O)[O-])cc1
active: [2] 20.9 µM | [3] 2.98 µM | [4] 23.7 µM | [6] 15 µM
inactive: [5] | [20] | [9] | [10]

CCCCSP(=O)(SCCCC)SCCCC
active: [2] 14 µM | [3] 50 µM and 14 µM | [4] 77.8 µM and 49.9 µM | [5] 86.1 µM and 75.3 µM | [6] 50 µM and 14.2 µM | [9] 16.1 µM | [10] 22.9 µM | [11] 50 µM and 74.1 µM
inactive: [1] | [2] | [9] | [10]

CCOP(=S)(OCC)SCCSCC
inactive: [1] | [2] | [3] | [4] | [5] | [6] | [9] | [10] | [11]

O=[N+]([O-])c1cc(C(F)(F)F)c(Cl)c([N+](=O)[O-])c1Nc1ncc(C(F)(F)F)cc1Cl
active: [1] 7.56 µM | [2] 1.06 µM | [3] 0.934 µM | [4] 1.44 µM | [5] 800 nM | [6] 0.924 µM | [9] 0.962 µM | [10] 1.9 µM | [11] 1.89 µM | [12] 4.22 µM | [13] 0.282 µM | [14] 2.57 µM | [15] 3.72 µM | [16] 0.73 µM | [17] 3.97 µM | [18] 2.53 µM

COP(=O)(OC)OC(Br)C(Cl)(Cl)Br (configuration not stated)
active: [1] 26.6 µM | [3] 50 µM and 27.8 µM | [4] 31.5 µM and 30.7 µM | [5] 29.4 µM and 20.6 µM | [6] 32.5 µM and 41.6 µM | [9] 50 µM | [10] 9.92 µM | [11] 14 µM and 16.7 µM
inactive: [2] | [9] | [10]

COP(=O)(OC)C(O)C(Cl)(Cl)Cl (configuration not stated)
active: [3] 26.8 µM | [6] 36.9 µM | [11] 50 µM
inactive: [1] | [2] | [4] | [5] | [9]

CCCSP(=O)(OCC)Oc1ccc(Br)cc1Cl (configuration not stated)
inactive: [2] | [3] | [4] | [5] | [6] | [19] | [9] | [10]

S=C1NCCN1
inactive: [1] | [2] | [3] | [4] | [5] | [6] | [9] | [10] | [11]
